Experimental findings from the supplement of paper PMC10338343 are described below.

± gives the standard deviation. Whole data set: some 3,000 sequences, median “pre-steady-state target cleavage rate” near 0.0079, cut for the highest 2% near 0.2. Many of the other results were omitted from the sample, so the highest values are more common in it than they were. A value given as a limit tells only on which side of the number the result lay.

In the assay the test system is MILI (PIWIL2) piRISC loaded with piRNA #2 (26 nt). Kind of assay: pre-steady-state target cleavage rate (min^-1); MIWI and MILI are mouse PIWI proteins and EfPiwi is from a freshwater sponge; tags in brackets are library labels; higher = faster piRNA-guided slicing of the target. Particulars: guide: piRNA #2 5'p-UUAGGUAACCCAGUAGAUCCAGAGGA; auxiliary factor: 500 nM mouse GTSF1. On the procedure:
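Cleave-'n-Seq: a library of target RNAs (target site embedded in constant flanks, ACAGCATTCCGCGTTAGTGATATCCG... 5' flank; DNA-blocked outside the site) at 0.1 nM was incubated with 1 nM active mouse MILI or MIWI piRISC (synthetic 5'-monophosphorylated piRNA guide) with or without 500 nM mouse GTSF1 at 33 °C for 1 min to 16 h. Uncleaved targets were sequenced and normalised to non-target controls, and the pooled three trials were fitted to a burst-and-steady-state model to give the pre-steady-state cleavage rate (min^-1; k3 is constrained to at most 1e-4). Sequence is the target site only; target names encode pairing extent (gX:gY) and contiguous / 1-mismatch / 2-mismatch / bulge geometry. Fits with R² ≤ 0 are excluded.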
Regarding CUUAACCUCUCGGAUCUACUGGGUUACCUAA, the “pre-steady-state target cleavage rate” value was found to be 0.0634 ± 0.017.

On to CUUAUCCUCUGGAUCACUGGGUUACCUAA, for which the “pre-steady-state target cleavage rate” value was 0.0129 ± 0.0061.

CUUAUCCUCUGGAUCUACUGGGUUACGCUAA: the “pre-steady-state target cleavage rate” value is 0.174 ± 0.026.

As for CUUAAGCUCUGUAUCUACUGGGUUACCUAA, the “pre-steady-state target cleavage rate” value was 0.0444 ± 0.0099.

As for CUUAUCGUCAGGAUCUACUGGGUUACCUAA, the “pre-steady-state target cleavage rate” value stood at 0.03 ± 0.012.

Take CUUAAGCUCUGGAUCUACUGGGUUUCGUAA: the “pre-steady-state target cleavage rate” value was 0.0193 ± 0.0086.

Take CUUAAGCUCUGGAUCAACUGGGUUACCUUA: the “pre-steady-state target cleavage rate” value came to 0.0336 ± 0.011.

As for CUUAUCCUCUGGAUGUACUGGGUAACCUAA, the “pre-steady-state target cleavage rate” value was 0.0198 ± 0.0082.

Consider CUUAUCCUCUGGAUCUUCUGGGUUUCCUAA, for which the “pre-steady-state target cleavage rate” value was determined as 0.258 ± 0.088.

Take CUUAUCCUCUGGUACUACUGGGUUACCUAA: the “pre-steady-state target cleavage rate” value came out at 0.754 ± 0.23.

With CUUAUCCUCUGGAUCUCUGGGUUACCUAA, the “pre-steady-state target cleavage rate” value was 0.0227 ± 0.01.

In the case of CUUAUCCUCUAGAUCUACUGGGUUACCUAA, the “pre-steady-state target cleavage rate” value amounted to 0.224 ± 0.034.

Take CUUAAGCCUGGAUCUACUGGGUUACCUAA: the “pre-steady-state target cleavage rate” value amounted to 0.104 ± 0.026.

Turning to CUUAACCUCUGGUUCUACUGGGUUACCUAA, the “pre-steady-state target cleavage rate” value amounted to 0.141 ± 0.031.

For the sequence CUUAUCCUCUGGUUCUACUGGGUUACCAAA, the “pre-steady-state target cleavage rate” value was 0.453 ± 0.15.

On to CUUAACCUCUGGAACUACUGGGUUUCCUAA, for which the “pre-steady-state target cleavage rate” value was 0.311 ± 0.14.

As to CUUAUCCUCUGGAUGUACAGGGUUACCUAA, the “pre-steady-state target cleavage rate” value was 0.135 ± 0.011.

Regarding CUUAUCCUCUGGGUCUACUGGGUUACCUAA, the “pre-steady-state target cleavage rate” value came to 0.206 ± 0.035.

As to CUUAAGCUCUGGAUCUUGUGGGUUACCUAA, the “pre-steady-state target cleavage rate” value was determined as 0.00903 ± 0.0046.

With CUUAACCUCUGGUUCUACUGGGUUACCAAA, the “pre-steady-state target cleavage rate” value stood at 0.134 ± 0.037.

In the case of CUUAAGCUCUGCAUCUACUGGGUUACCUAA, the “pre-steady-state target cleavage rate” value is 0.0767 ± 0.016.

As to CUUAAGCUCUGGUUCUACUGGGUUACCUUA, the “pre-steady-state target cleavage rate” value stood at 0.126 ± 0.036.

Turning to CUUAACCUCUGGAUCUACUGGGUUACCUAAA, the “pre-steady-state target cleavage rate” value worked out at 0.0972 ± 0.022.

Consider CUUAUCCUCUGGUUGUACUGGGUUACCUAA, for which the “pre-steady-state target cleavage rate” value was determined as 0.151 ± 0.031.

Regarding CUUAUCCUCUGCAUCUACUGGGUUACCUUA, the “pre-steady-state target cleavage rate” value stood at 0.466 ± 0.13.

With CUUAACCUCUGCAUCUACUGGGUUACCAAA, the “pre-steady-state target cleavage rate” value was determined as 0.173 ± 0.055.

Turning to CUUAACCUCUGGAGCUACUGGGUUACCUAA, the “pre-steady-state target cleavage rate” value was 0.226 ± 0.049.

For CUUAAGCUCUGGAUCUACUGGGUUUGCUAA, the “pre-steady-state target cleavage rate” value is 0.144 ± 0.031.

With CUUAUCCUCUGGAUCUACUGGGUUACCUCA, the “pre-steady-state target cleavage rate” value was 0.0902 ± 0.018.

With CUUAUCCUCUGGUAGUACUGGGUUACCUAA, the “pre-steady-state target cleavage rate” value came to 0.103 ± 0.035.

For the sequence CUUAAGCUCUGGAUCUAAUGGGUUACCUAA, the “pre-steady-state target cleavage rate” value was found to be 0.0186 ± 0.0042.

For CUUAACCUCUGGAUCUACUGGGUUACCAUAA, the “pre-steady-state target cleavage rate” value was found to be 0.13 ± 0.03.

As to CUUAAGGAGUGGAUCUAGUGGGUUACCUAA, the “pre-steady-state target cleavage rate” value came to 0.0231 ± 0.0069.

On to CUUAUCCUCUGGAUCUACUGGGUUACCUGAA, for which the “pre-steady-state target cleavage rate” value was 0.384 ± 0.17.

With CUUAAGCUCUGGAUCUACAGGGUUACGUAA, the “pre-steady-state target cleavage rate” value amounted to 0.0394 ± 0.01.

CUUAACCUCUGGAUUCUACUGGGUUACCUAA: the “pre-steady-state target cleavage rate” value was determined as 0.273 ± 0.093.

In the case of CUUAAGCUCUGGUUCUACUGGGUUACCAAA, the “pre-steady-state target cleavage rate” value turned out to be 0.199 ± 0.063.

For the sequence CUUAUCCUCUGGAUCUAUUGGGUUACCUAA, the “pre-steady-state target cleavage rate” value stood at 0.139 ± 0.036.

On to CUUAACCUCUGGAUCUACUGGGUUAGCCUAA, for which the “pre-steady-state target cleavage rate” value stood at 0.15 ± 0.035.

As to CUUAUCCUCUGGAUCUACUGGGCUUACCUAA, the “pre-steady-state target cleavage rate” value turned out to be 0.0139 ± 0.005.

On to CUUAAGGAGACCUAGUACUUGGUUACCUAA, for which the “pre-steady-state target cleavage rate” value is less than 0.0001.

As to CUUAUCCUCUGGAUCUGCUGGGUUACCUAA, the “pre-steady-state target cleavage rate” value came to 0.0654 ± 0.015.

CUUAACCUCUGGAUCUUCUGGGUUUCCUAA: the “pre-steady-state target cleavage rate” value was found to be 0.243 ± 0.083.

On to CUUAUCCUCUGCAUCUACUGGGUUAGCUAA, for which the “pre-steady-state target cleavage rate” value was 0.145 ± 0.054.

With “CUUAUCCUCUGGAUCUACUGGGUUACCUAA [g2:g26:cont:t1A]”, the “pre-steady-state target cleavage rate” value was 0.125 ± 0.023.

Take CUUAUCCUCUGGAUCUACUGGGUAUGCUAA: the “pre-steady-state target cleavage rate” value amounted to 0.092 ± 0.023.

As to CUUAAGCUCUGCAUCUACUGGGUUUCCUAA, the “pre-steady-state target cleavage rate” value amounted to 0.0656 ± 0.022.

As to CUUAACCUCUGGUUCUACUGGGUUACCUUA, the “pre-steady-state target cleavage rate” value was 0.3 ± 0.087.

Take CUUAAGCUCUCGAUCUACUGGGUUACCUAA: the “pre-steady-state target cleavage rate” value amounted to 0.113 ± 0.019.

As to CUUAACCUCUGGAUCUCCUGGGUUACCUAA, the “pre-steady-state target cleavage rate” value came out at 0.213 ± 0.084.

As to CUUAUCCUCUGGAUACUACUGGGUUACCUAA, the “pre-steady-state target cleavage rate” value was 0.0816 ± 0.019.

For the sequence CUUAAGCUCUCCUUCUACUGGGUUACCUAA, the “pre-steady-state target cleavage rate” value came to 0.0472 ± 0.016.

Take CUUAUCCUCACCAUCUACUGGGUUACCUAA: the “pre-steady-state target cleavage rate” value is 0.127 ± 0.051.

Consider CUUAAGGAGUGGAUCUUCUGGGUUACCUUA, for which the “pre-steady-state target cleavage rate” value worked out at 0.014 ± 0.007.

For CUUAACCUCUGGAUCAACUGGGUUUCCUAA, the “pre-steady-state target cleavage rate” value is 0.101 ± 0.038.

Consider CUUAUCCUCUGGAUCUACUGGGUUACCUA, for which the “pre-steady-state target cleavage rate” value turned out to be 0.159 ± 0.032.

As for CUUAACCUCUGAUCUACUGGGUUACCUAA, the “pre-steady-state target cleavage rate” value stood at 0.0852 ± 0.019.

CUUAAGGUGUGGAUCAACUGGGUUACCUAA: the “pre-steady-state target cleavage rate” value was 0.014 ± 0.0076.

Regarding CUUAUCCUCUGGAUCUACUGGGUUACGUAA, the “pre-steady-state target cleavage rate” value is 0.0586 ± 0.014.

CUUAUCCUCUGGUUCUACUGGGAUACCUAA: the “pre-steady-state target cleavage rate” value turned out to be 0.188 ± 0.078.

CUUAACCUCUGGAGUCUACUGGGUUACCUAA: the “pre-steady-state target cleavage rate” value turned out to be 0.135 ± 0.031.

In the case of CUUAUCCUCUGGUUCUAGUGGGUUACCUAA, the “pre-steady-state target cleavage rate” value was 0.134 ± 0.028.

For the sequence “CUUAUCCUCUGGAUCUACUGGGUUACCUAC [g2:g26:cont:t1C]”, the “pre-steady-state target cleavage rate” value turned out to be 0.105 ± 0.014.

For the sequence CUUAACCUCUGGACUCUACUGGGUUACCUAA, the “pre-steady-state target cleavage rate” value worked out at 0.0674 ± 0.018.

As for CUUAAGCUCUGGAUCUACUGGGUUAACUAA, the “pre-steady-state target cleavage rate” value is 0.095 ± 0.017.

With CUUAAGCUGCUGGAUCUACUGGGUUACCUAA, the “pre-steady-state target cleavage rate” value amounted to 0.0417 ± 0.015.

With CUUAACCUCUGGAACUACUGGGUUACCUAA, the “pre-steady-state target cleavage rate” value was found to be 0.133 ± 0.03.

For CUUAACCUCUGGAUCUGCUGGGUUACCUAA, the “pre-steady-state target cleavage rate” value was determined as 0.097 ± 0.028.

“CUUAAGGACUGGAUCUACUGGGUUACCUAG [g2:g22:cont:t1G]”: the “pre-steady-state target cleavage rate” value turned out to be 0.0474 ± 0.017.

In the case of CUUAACCUCUGGAUCUAUUGGGUUACCUAA, the “pre-steady-state target cleavage rate” value is 0.0785 ± 0.023.

With CUUAAGCUCUGGAUCUACUGGGUUCACCUAA, the “pre-steady-state target cleavage rate” value came to 0.0506 ± 0.017.

For the sequence CUUAUCCUCUGCAUCUACUGGGUUACCAAA, the “pre-steady-state target cleavage rate” value amounted to 0.408 ± 0.12.

Turning to CUUAACCUCUGGGAUCUACUGGGUUACCUAA, the “pre-steady-state target cleavage rate” value was 0.168 ± 0.03.

Consider CUUAUCCUCUGGAUCUACUGGGUAUCCUAA, for which the “pre-steady-state target cleavage rate” value stood at 0.0336 ± 0.014.
